TPT1 inh – blocks Candida albicans tRNA 2'-phosphotransferase | AID 1962 | hit rate 0.81% among 300,000 | inhibition, % at 5 µM | recombinant caTPT1, FP RNA substrate dephosphorylation;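 active = inhibition above the mean of all tested compounds plus 3 SD, set per screening campaign, cut at about 24% in these data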;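 note: plate controls were DMSO alone for no effect and ferristatin control at 100 nM for full effect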
HNF4A DNA FP – change in binding of human HNF4 alpha to DNA; HNF4a-FITC DNA binding, fluorescence polarization, 1 h; P41235; activity change, % at 10 µM; AID 1224865; hit rate 0.3% among 360,000; in the data active = activity change above about 30%, passing the limit was not always enough
Myeloid diff MLP – myeloid differentiation induction; ER-HoxA9 myeloid progenitors, lysozyme-GFP differentiation, flow cytometry; calls only at 10 µM; hit rate 1% among 360,000; AID 624256;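 active = normalized GFP-positive differentiation at or above the plate's own cutoff, the solvent-only control mean plus 3 SD; inconclusive = no clear call, values can overlap the other calls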;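 note: cells exposed to compound for four days before flow analysis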
Rpn11 inh – Rpn11 (human) deubiquitinase inhibition | O00487 | hit rate 0.59% among 360,000 | human 26S proteasome, Ub4-pepOG fluorescence polarization; 20S core pre-blocked with epoxomicin | inhibition, % at 20 µM;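 active = inhibition at 20 µM, scaled to each plate's controls, above about 33%, limit read from the data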
Target sequence (O00487 whole entry, looked up): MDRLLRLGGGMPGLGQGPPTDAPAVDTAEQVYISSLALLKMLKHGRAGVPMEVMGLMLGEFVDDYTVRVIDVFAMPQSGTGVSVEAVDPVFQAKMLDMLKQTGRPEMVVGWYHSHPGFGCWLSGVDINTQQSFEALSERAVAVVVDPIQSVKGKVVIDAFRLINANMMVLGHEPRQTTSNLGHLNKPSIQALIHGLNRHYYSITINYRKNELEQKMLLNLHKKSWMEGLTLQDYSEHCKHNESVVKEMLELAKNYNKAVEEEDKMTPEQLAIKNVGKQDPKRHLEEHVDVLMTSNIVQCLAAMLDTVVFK
TPT1 inh confirm – confirmation of Candida albicans TPT1 inhibitors; recombinant caTPT1, fluorescence polarization, RNase T1 coupled; shares compounds with TPT1 inh; hit rate 74% among 2,400; inhibition, % at 5 µM;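 active = inhibition above the primary screen limit, the mean inhibition of all tested compounds plus 3 SD, cut at about 25% in these data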
RNase T1 counter – blocks Aspergillus oryzae RNase T1, a TPT1 counter-screen. shares compounds with TPT1 inh. RNase T1 cleavage, fluorescence polarization, 1536-well. inhibition, % at 5 µM. hit rate 83% among 2,400;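 active = inhibition above the solvent-only control well mean plus 3 SD, limit set per screening run, cut at about 23% in these data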;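 note: plate controls were DMSO wells with enzyme for no effect and wells without RNase T1 for full effect; inhibitors block cleavage so intact labeled substrate keeps polarization high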
Target sequence (P00651 whole entry, looked up): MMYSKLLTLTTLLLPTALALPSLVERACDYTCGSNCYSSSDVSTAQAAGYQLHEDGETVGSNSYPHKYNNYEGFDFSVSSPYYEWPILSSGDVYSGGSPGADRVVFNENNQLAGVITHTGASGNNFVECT
An asterisk follows results filed as active; ! = repeats disagree. Sampled rows, rich in hits. Any-hit rate of the full collection: about 2.1%.

CCOC(=O)c1c(/N=C/C2C(=O)NC(=S)NC2=O)sc2c1CCC2 was read as TPT1 inh 113*, HNF4A DNA FP 94, Myeloid diff MLP inactive, TPT1 inh confirm 20 and RNase T1 counter 33*.
For CCN(CC)c1ccc(/C=C2\C(=O)NC(=O)N(Cc3ccco3)C2=O)cc1 the results were TPT1 inh 38*, HNF4A DNA FP 5, Myeloid diff MLP inactive, Rpn11 inh 18, TPT1 inh confirm 93* and RNase T1 counter 112*.
Screening Cc1ccc(N=Cc2c(O)n(-c3ccc(C)cc3)c(=O)[nH]c2=O)cc1 returned TPT1 inh 2, HNF4A DNA FP 1, Myeloid diff MLP inactive and Rpn11 inh 2.
O=c1c2ccccc2nc(/C=C/c2ccccc2)n1-c1ccccc1O was read as TPT1 inh -2, HNF4A DNA FP 4, Myeloid diff MLP inactive and Rpn11 inh 0.
For CNS(=O)(=O)c1ccc(N=Cc2c(O)n(-c3ccccc3)c(=O)[nH]c2=O)cc1 the results were TPT1 inh 28*, HNF4A DNA FP 0, Myeloid diff MLP inactive, Rpn11 inh 3, TPT1 inh confirm 17 and RNase T1 counter 25*.
For O=C1CC23c4ccccc4N4C(=O)CC5OCC=C6CN1C2CC6C5C43 (centres undefined) the results were HNF4A DNA FP -4, Myeloid diff MLP inactive and Rpn11 inh -10.
CCOC(=O)CC(SP1(=S)OCC2(CC=CCC2)CO1)C(=O)OCC (centres undefined) was read as HNF4A DNA FP -5, Myeloid diff MLP inactive and Rpn11 inh -1.
`CCC1(CCC(C)C)C(=O)NC(=O)N(c2ccccc2)C1=O` (centres undefined) gave HNF4A DNA FP 1 and Myeloid diff MLP inactive.
`Cc1cc(C)cc(-n2c(O)c(C=Nc3ccc(N4CCOCC4)cc3)c(=O)[nH]c2=S)c1` gave TPT1 inh 35*, HNF4A DNA FP -1, Myeloid diff MLP inactive, Rpn11 inh 30, TPT1 inh confirm 57* and RNase T1 counter 73*.
For O=C(O)Cn1cc(/C=C2\C(=O)NC(=O)N(c3ccc(Br)cc3)C2=O)c2ccccc21 the results were TPT1 inh 37*, HNF4A DNA FP -4, Myeloid diff MLP inactive, Rpn11 inh 24, TPT1 inh confirm 41* and RNase T1 counter 51*.
Screening O=c1c2ccccc2nc(/C=C/c2ccccc2)n1-c1ccc(O)cc1 returned TPT1 inh -5, HNF4A DNA FP 4, Myeloid diff MLP inactive and Rpn11 inh -7.
For CC(C)n1c(=O)c(C=Nc2ccc(S(N)(=O)=O)cc2)c(O)n(Cc2ccco2)c1=O the results were TPT1 inh 42*, HNF4A DNA FP 5, Myeloid diff MLP inactive, Rpn11 inh 28, TPT1 inh confirm 12 and RNase T1 counter 20.
Screening COC(=O)[C@@H]1N=C(c2ccc(OC)cc2)O[C@]12C(=O)N(C)c1ccc(Cl)cc12 returned HNF4A DNA FP 6 and Myeloid diff MLP inactive.
Cc1ccc(-n2c(O)c(C=Nc3ccc(S(=O)(=O)N(C)C)cc3)c(=O)[nH]c2=O)cc1 was read as TPT1 inh 26*, HNF4A DNA FP -4, Myeloid diff MLP inactive, Rpn11 inh 4, TPT1 inh confirm 9 and RNase T1 counter 14.
Screening Cc1cccc(N2C(=O)NC(=O)/C(=C\c3ccc4c(c3)CCCN4Cc3ccccc3)C2=O)c1 returned TPT1 inh 92*, HNF4A DNA FP -4, Myeloid diff MLP inactive, TPT1 inh confirm 152* and RNase T1 counter 141*.
`Fc1ccc(CNCCc2ccc3c(c2)OCO3)cc1` gave TPT1 inh -1, HNF4A DNA FP 5, Myeloid diff MLP inactive and Rpn11 inh 6.
Screening Cc1cccc(C(=O)Nc2ccc3c(c2)CC2(C(=O)N(C)C(=O)N(C)C2=O)C2CCCN32)c1 (centres undefined) returned TPT1 inh 26*, HNF4A DNA FP 16, Myeloid diff MLP inactive, Rpn11 inh 17, TPT1 inh confirm 36* and RNase T1 counter 49*.
CCCCCN1C(=O)c2cc(OC)ccc2[C@@]2(C(=O)OCC)Cc3cc(Cl)ccc3[C@@H]12 was read as HNF4A DNA FP 2 and Myeloid diff MLP inconclusive.
For CCCCN1C(=O)/C(=C/c2ccc(N(C)C)cc2)C(=O)N(Cc2ccco2)C1=O the results were TPT1 inh 150*, HNF4A DNA FP 20, Myeloid diff MLP inactive, TPT1 inh confirm 110* and RNase T1 counter 116*.
For O=C1NC(=O)C(Cc2ccccc2)(Cc2ccccc2)C(=O)N1 the results were HNF4A DNA FP -4, Myeloid diff MLP inactive and Rpn11 inh -2.
For COc1ccc2nc3c(C)n(C)ccc-3c2c1 the results were HNF4A DNA FP -1, Myeloid diff MLP inactive and Rpn11 inh -27.
Screening CCN1C(=O)C(=Cc2cc(C)n(C3CC3)c2C)C(=O)N(CC)C1=S returned TPT1 inh 21, HNF4A DNA FP 25 and Myeloid diff MLP inactive.
COc1ccc(N=Cc2c(O)n(CC3CCCO3)c(=O)[nH]c2=O)cc1 (centres undefined) was read as TPT1 inh 1, HNF4A DNA FP -2, Myeloid diff MLP inactive and Rpn11 inh 37.
`CC(C)(C)c1cc(C=C(C#N)C#N)cc(C(C)(C)C)c1O` gave TPT1 inh 61*, HNF4A DNA FP 12, Myeloid diff MLP inconclusive, Rpn11 inh 39, TPT1 inh confirm 82* and RNase T1 counter 90*.
O=C1NC(=O)N(c2ccc3c(c2)OCO3)C(=O)/C1=C\c1ccc(N2CCCCC2)o1 was read as TPT1 inh 126*, HNF4A DNA FP 169, Myeloid diff MLP inactive, TPT1 inh confirm 148* and RNase T1 counter 145*.
Cc1cccc(N2C(=O)/C(=C/c3ccc(N4CCN(C)CC4)o3)C(=O)NC2=S)c1C was read as TPT1 inh 83*, HNF4A DNA FP 84*, Myeloid diff MLP inactive, TPT1 inh confirm 121* and RNase T1 counter 121*.
For O=c1c2ccccc2nc(/C=C/c2ccc([N+](=O)[O-])o2)n1-c1ccc(O)cc1 the results were HNF4A DNA FP 177 and Myeloid diff MLP inconclusive.
Screening O=c1[nH]c(=S)n(-c2ccccc2F)c(O)c1C=Nc1ccc(N2CCOCC2)cc1 returned TPT1 inh 33*, HNF4A DNA FP 2, Myeloid diff MLP inactive, Rpn11 inh 10, TPT1 inh confirm 47* and RNase T1 counter 60*.
O=[N+]([O-])c1ccc(N2CCOCC2)c2c1no[n+]2[O-] was read as HNF4A DNA FP -6 and Rpn11 inh -56.
Screening Cc1ccccc1N1C(=O)NC(=O)/C(=C/c2ccc(N3CCOCC3)o2)C1=O returned TPT1 inh 123*, HNF4A DNA FP 108*, Myeloid diff MLP inactive, TPT1 inh confirm 136* and RNase T1 counter 138*.

Screening results deposited in PubChem BioAssay by several laboratories.
